# Source: PubChem BioAssay (NCATS)
# Results filed as inconclusive are left out. A call without a number means that no potency is given here. Activity calls are given as the source filed them. Calls follow the shape of the dose curve; as a rule, active = well fitted activation curve with a large enough effect; inconclusive = small, poorly fitted or top-dose-only effect; inactive = flat fitted curve, though single readings scatter.
# Test: Validation screen for small molecules that induce DNA re-replication in SW480 colon adenocarcinoma cells (AID 504364)
# Conditions: DNA re-replication phenotype (high-content imaging); series mostly up to 46.1 µM
# Text: H Molecular Libraries Probe Production Network [MLPCN]
# NIH Chemical Genomics Center [NCGC]
# Assay Provider: Melvin DePamphilis, NICHD, NIH
# Eukaryotic cells normally restrict genome duplication to once per cell division. When this process is aberrant, DNA re-replication occurs when cells reinitiate DNA replication before the first round of replication is complete. DNA re-replication induces the DNA damage response, arrests cell proliferation, and triggers apoptosis. The cell cycle components cyclin A, Cdt-1, Cdc6 and geminin are critical regulators of this process and their misregulation results in DNA re-replication in normal and cancer cells. To identify compounds that induce re-replication in normal cells, an image-based assay was used to measure DNA content of nuclei, as detected by the fluorescent DNA binding dye, Hoechst. Cell nuclei were imaged by a fluorescence scanning plate imager and compounds that induce DNA re-replication were identified by the increase of nuclei with elevated fluorescence intensity.#
# For screening, 250 cells in 5 uL/well were dispensed into black clear 1536-well plates (Aurora) using a solenoid-based dispenser. Following transfer of 23 nL compound or DMSO vehicle by a pin tool, the plates were incubated 48 hr at 37 C and 5% CO2. After addition of 1 uL/well Hoescht stain, the plates were incubated 40 min at 37 C, 5% CO2 and total intensity of fluorescent objects (nuclei) were enumerated by an Acumen Explorer Ex3 (TTP LabTech) fluorescence scanning plate imager (405 nm excitation, 500-530 nm emission).
# Keywords: NIH Roadmap, MLPCN, MLI, MLSMR, qHTS, NCGC, DNA replication, cancer
# Potency is read from the fitted curve at half-maximal effect.
row,SMILES,Potency
1,N#CC(C#N)=Cc1ccc([N+](=O)[O-])c(O)c1,inactive
2,COc1ccc2[nH]cc(CCN(C)C)c2c1,inactive
3,CP(=O)(O)CCCN,inactive
4,COc1ccc(-n2nc(C(F)(F)F)cc2-c2ccc(Cl)cc2)cc1,inactive
5,CN1CCc2cc(O)cc3c2C1Cc1ccc(O)c(O)c1-3 (configuration not stated),inactive
6,C=CCN1CCC2(C)c3cc(O)ccc3CC1C2C (configuration not stated),inactive
7,COc1cc(CCN)ccc1O,inactive
8,COC(=O)c1cc2c(cn1)[nH]c1ccccc12,inactive
9,COc1ccc(CCN)cc1O,inactive
10,N[C@H](CCCCCP(=O)(O)O)C(=O)O,inactive
11,COc1cc([C@@H]2c3cc4c(cc3[C@H](O)C3COC(=O)[C@@H]32)OCO4)cc(OC)c1OC (some centres not stated),32.6 nM (active)
12,CN1CCN(c2ccc3ccccc3n2)CC1,inactive
13,CC(=O)OCC1=C(C(=O)[O-])N2C(=O)[C@@H](NC(=O)CCC[C@@H](N)C(=O)[O-])[C@H]2SC1.[Zn+2],inactive
14,O=[N+]([O-])c1ccc(O[C@@H]2O[C@H](CO)[C@@H](O)[C@H](O)[C@H]2F)c([N+](=O)[O-])c1,inactive
15,C[N+]1(C)CCc2cc3c(cc2C1C1OC(=O)c2c1ccc1c2OCO1)OCO3 (configuration not stated),inactive
16,N[C@@H](Cn1cc(I)c(=O)[nH]c1=O)C(=O)O,inactive
17,CC(O)C(C)OC(=O)[C@@H]1C[C@@H]2c3cccc4c3c(cn4C(C)C)C[C@H]2N(C)C1 (some centres not stated),inactive
